# Screens (PubChem)
# Tau fluor cs – counter-screen for tau fibril formation inhibitors; tau K18 P301L Alexa594 fluorescence, heparin fibrillization; Potency, µM (titrated, usually from 57.7 µM), inactives show top-dose activity change, negative = decrease; hit rate 0.93% among 280,000; AID 1463; note: potency is the fitted concentration of half-maximal effect; nearly all actives have a fitted effect of over 55% in size
#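 Human tau K18 P301L (15 uM unlabeled, 0.24 uM Alexa 594-labeled) in 100 mM sodium acetate pH 7 with 20 uM heparin, 6 hr at 37 C. ThT 30 uM added, 1 hr ambient; Alexa 594 FP and total fluorescence read at 555/632 nm.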
# Tau ThT inhib – inhibitors of human tau fibril formation, thioflavin T binding; AID 1460; recombinant tau K18 P301L, heparin-induced fibrillization, ThT fluorescence; P10636; Potency, µM (highest dose often 57.4 µM), inactives show at the top dose activity, negative = inhibition, hits mostly inhibitors; hit rate 2.1% among 270,000; note: potency is the fitted concentration of half-maximal effect; nearly all actives have a fitted effect of over 55% in size
# Target sequence (P10636 561-689 P618L limits assumed): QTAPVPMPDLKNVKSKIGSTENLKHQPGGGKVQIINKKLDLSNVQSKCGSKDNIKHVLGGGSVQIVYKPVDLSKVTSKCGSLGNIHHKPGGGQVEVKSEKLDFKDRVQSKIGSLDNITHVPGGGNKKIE
#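 Fibril formation assay: tau K18 P301L at 15 uM with trace Alexa 594 label, heparin inducer 20 uM, pH 7 sodium acetate buffer, 37 C for 6 hr; endpoint ThT signal.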
# FBPA coupling cs – inhibits coupling enzyme system, counter-screen for aldolase hits. activity change, negative = inhibition, % at 58.2 µM, hits read low. hit rate 0.67% among 290,000. coupling enzyme system counterscreen, AmpLite Red fluorescence; in the data active = activity change below about -30%
#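 Compounds tested against the coupling enzymes alone at 57.5 uM final; readout was AmpLite Red fluorescence (525/598 nm) after 20 min at RT.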
# Tau FP inhib – blocks human tau fibril formation measured by polarization; P10636; AID 1468; hit rate 0.39% among 280,000; K18 P301L tau heparin fibrillization, Alexa594 FP, 6 h; Potency, µM (series often up to 57.7 µM), without a hit: at the top dose activity, negative = inhibition, usual class: inhibitors; note: potency is the fitted concentration of half-maximal effect; nearly all actives have a fitted effect of over 55% in size
#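 Quantitative HTS format: compounds meet 15 uM recombinant K18 P301L tau and Alexa 594-tau tracer in 100 mM sodium acetate pH 7; 20 uM heparin triggers fibrillization at 37 C over 6 hr; FP gives the signal.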
# Sfp PPTase inh – blocks B. subtilis Sfp PPTase activity; Biochemical Sfp PPTase activity, qHTS; Potency, µM, for the others: largest response in the series, negative = inhibition, most hits filed as inhibitors; hit rate 3.5% among 310,000; Q9F4F7;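 note: the enzyme is Sfp with the accession as filed and its product quenches rhodamine fluorescence; potency is the fitted concentration of half-maximal effect; 0% = enzyme reaction without inhibitor and -100% = no enzyme wells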
#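 Compounds were incubated with enzyme (final 15 nM) for 15 min at room temperature before substrate addition started the reaction. Fluorescence at 525 nm excitation, 598 nm emission was recorded immediately and after 30 minutes.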
# JMJD2E inh – inhibitors of human JMJD2E histone demethylase; B2RXH2; JMJD2E catalytic domain, FDH-coupled NADH fluorescence (FDH is formaldehyde dehydrogenase); Potency, µM (top dose mostly 57.1 µM), for the others: top-dose activity change, negative = inhibition, usual class: inhibitors; hit rate 1.6% among 230,000; AID 2147; active = well fitted inhibition curve with a large enough effect, not every such curve was filed as active; inconclusive = small, poorly fitted or top-dose-only effect, or another doubt; inactive = no such curve, though single readings can be large or run the other way;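 note: potency is the fitted concentration of half-maximal effect; 0% = wells with enzyme and -100% = buffer wells without enzyme; nearly all actives have a fitted effect of over 50% in size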
# Target sequence (B2RXH2 1-337 limits assumed): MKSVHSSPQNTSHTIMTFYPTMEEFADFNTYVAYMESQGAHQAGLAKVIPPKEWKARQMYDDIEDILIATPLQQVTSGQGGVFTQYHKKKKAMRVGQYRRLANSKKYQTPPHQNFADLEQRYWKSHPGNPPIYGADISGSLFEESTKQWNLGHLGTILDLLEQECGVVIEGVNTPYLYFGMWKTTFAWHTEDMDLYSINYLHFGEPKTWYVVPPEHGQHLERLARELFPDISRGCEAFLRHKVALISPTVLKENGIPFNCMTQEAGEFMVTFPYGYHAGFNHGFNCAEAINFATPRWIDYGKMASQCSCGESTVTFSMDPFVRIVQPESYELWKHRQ
# Numbers without * were called inactive; ? = inconclusive; nt = not tested or not shown; ! = not active in a repeat; [ ] = dose if it differs, or a comment. Shown are actives, neighbours in structure and some others; about 5.3% of the full set was active somewhere. Unless noted, calls come from the whole dose curve; as a rule, active = well fitted curve in the direction sought with a large enough effect; inconclusive = small, poorly fitted or top-dose-only effect, or another doubt; inactive = no such curve, though single readings can be large; an effect the other way counts as inactive or inconclusive. Unless noted, % is set by controls: 0 for no effect and ±100 for the full control effect.
SMILES,Tau fluor cs,Tau ThT inhib,FBPA coupling cs,Tau FP inhib,Sfp PPTase inh,JMJD2E inh
COc1ccc(-c2cc(-c3cccs3)c(C#N)c(SCC(=O)NCc3ccccc3OC)n2)cc1,-1%,-1%,-3,-4%,-17%,?
CCC(CC)c1nnc(NC(=O)CS(=O)(=O)c2ccc(C)cc2)s1,nt,nt,4,nt,28µM*,nt
CCc1cccc(NC(=O)c2cc3c(=O)oc4ccc(C)cc4c3s2)c1,-12%,-9%,nt,-11%,nt,nt
O=C(CNC1=NCCC1)c1ccc(Cl)cc1,-3%,-13%,-36*,12%,-14%,-7%
CCCCCCCCCCCCCCCCOCC(COP(=O)([O-])OCC[N+](C)(C)C)OC (stereo unspecified),-2%,-11%,6,0%,5%,0%
Cc1ccc(/C=N/n2c(-c3ccccn3)n[nH]c2=S)o1,9%,-4%,0,-10%,28µM*,-8%
COc1ccc(N2C(=O)NC(=O)C2=O)cc1,nt,nt,3,nt,5%,nt
CC(C)(C)NC(=O)[C@H]1CN(Cc2cccnc2)CCN1C[C@@H](O)C[C@@H](Cc1ccccc1)C(=O)N[C@H]1c2ccccc2C[C@H]1O,-23%,-7%,5,2%,10%,nt
CC[C@]1(c2ccccc2)NC(=O)NC1=O,nt,nt,-3,nt,10%,nt
CCC1CCCCN1C(=O)Cn1c(=O)n(-c2ccccc2C(F)(F)F)c(=O)c2c(C)c(C(=O)N(C)C)sc21 (stereo unspecified),0%,2%,nt,-1%,nt,nt
O=C(NCc1ccco1)c1cc2ccc(O)cc2oc1=O,-15%,-10%,14,4%,28µM*,?
Cc1ccc(CCNc2nc3c(S(=O)(=O)c4ccc(C)cc4)nnn3c3ccsc23)cc1,-26%,10%,nt,?,nt,nt
N[C@H](C(=O)O)[C@H](O)C(=O)O,-1%,-4%,-2,-1%,89µM*!,13µM*!
CC1(C)Cc2ccccc2-c2n[nH]c(=S)n21,-16%,-13%,0,-9%,45µM*,-5%
C/C(=N\NC(=O)c1ccccc1O)C1C(=O)c2ccccc2C1=O,?,5µM*,2,12%,15%,?
O=[N+]([O-])c1ccc(-c2nc(Nc3ccc(O)cc3)c3ccccc3n2)cc1,nt,nt,2,nt,9%,nt
N=C1C2=C3Sc4ccccc4N3CCCC2=NN1c1cccc(S(=O)(=O)O)c1,-15%,-19%,2,-2%,89µM*,?
O=C(Cn1nc2c(cc1=O)CCCC2)Nc1ccccc1C(F)(F)F,-17%,-5%,nt,-15%,nt,nt
CC[C@@H]1C(c2ccccc2)=NN(c2ccc(Br)cc2)[C@H]1C(=O)N1CCOC1=O,7.9µM*[quencher],?,-8,11%[81.3 µM],12%,nt
Cc1ccc(-n2c(C)cc(/C=C3\NC(=O)NC3=O)c2C)c(C)c1,?,?,-6,-12%,-24%,25µM*
CCCCC[C@H](O)/C=C/[C@H]1[C@H](O)CC(O)[C@@H]1C/C=C\CCCC(=O)O (stereo partly specified),-3%,-4%,nt,-1%,24%,nt
COc1ccc(C(=O)/C=C2/C(=O)Nc3ccccc32)c(OC)c1,nt,nt,0,nt,56µM*,nt
CC1CCN(C(=S)c2ccc(N(C)C)cc2)CC1,-20%,?,2,-6%,?,-29%
O=S(=O)(Nc1cc(O)cc2cccnc12)c1ccc(Br)s1,nt,nt,-68*,nt,?,nt
O=C(N/N=C/c1c(O)ccc2ccccc12)c1cccc(C(F)(F)F)c1,8.9µM*[quencher],?,-1,?,12%,25µM*
SMILES,Tau fluor cs,Tau ThT inhib,FBPA coupling cs,Tau FP inhib,Sfp PPTase inh,JMJD2E inh
Cc1ccc(O)c(N=Cc2cccs2)c1,?,25µM*,-13,?,-26%,?
O=C(Nc1ccc([N+](=O)[O-])cc1)Nc1ccc(OC(F)F)c(Cl)c1,?,?,0,10µM*,-4%,-4%
C=CS(=O)(=O)c1sc(Cl)c(N2CCOCC2)c1[N+](=O)[O-],?,3.5µM*,7,-2%,22µM*,-3%
COC(=O)N[C@@H](CCc1ccccc1)/C(C(=O)OC)=C(\C)NCc1ccccc1,2%,0%,4,4%,-13%,-3%
CN(Cc1ccccc1)C(=O)CCC1CCN(C(=O)c2ccccc2C(F)(F)F)CC1,nt,nt,nt,nt,-11%,nt
CCOC(=O)c1sc(N/N=C/c2ccccc2)nc1C,?,?,-5,-3%,35µM*,?
CC(C)CNC(=S)N1CCN(C)CC1,1%,1%,-5,-3%,-19%,-25%
N#Cc1ccc(NC(=O)C2Cc3ccccc3CN2S(=O)(=O)c2ccc(F)cc2)cc1 (stereo unspecified),?,16%,nt,-24%,nt,nt
C=CCC(C)(O)c1cccc(Br)c1 (stereo unspecified),-3%,3%,3,-1%,15%,-3%
N/C(=N\OC(=O)COc1ccc2ccccc2c1Br)c1ccncc1,-20%,?,1,-1%,45µM*,-9%
O=C(/C=C/c1ccco1)N(Cc1ccc(Cl)cc1)C1CCS(=O)(=O)C1 (stereo unspecified),-8%,?,3,-9%,25µM*,-4%
CSc1nnc(C)c(/C=C/Nc2ccc(F)cc2F)n1,-11%,25µM*,3,-3%,-10%,364%
COC(=O)c1ccc(N=NNc2ccccc2)cc1,-14%,?,-5,10%,?,-20%
C=CCN1C(=O)/C(=C\C(C)=C\c2ccccc2)SC1=S,nt,nt,0,nt,11%,nt
CN(C)c1ccc(/C=N/N2C(=S)SC(C)(C)C2N(O)C(=O)Nc2ccc([N+](=O)[O-])cc2)cc1 (stereo unspecified),11µM*[quencher],18µM*,0,6%,19%,-1%
COc1ccc2c(c1)c(C(=O)N/N=C/c1cccc(Br)c1)c(C)n2C,-19%,?,-45*,8%,-2%,-1%
Cn1c(=O)c([N+](=O)[O-])c(NCCCn2ccnc2)c2ccccc21,7%,-7%,10,13%,11%,12%
CC(=O)OC[C@@H]1O[C@@H](O/N=C2/C[C@@H](O)[C@@H](O)[C@@H]3[C@@H]4C(=O)N(C(C)(C)C)C(=O)[C@H]4CC[C@@H]23)[C@H](OC(C)=O)[C@H](OC(C)=O)[C@@H]1OC(C)=O,-13%[11.6 µM],-11%[11.5 µM],1,-3%[11.6 µM],15%,nt
COC(=O)c1ccc(Nc2nc(-c3ccccc3Cl)nc3ccccc23)cc1,?,11%,nt,13µM*,nt,nt
COc1ccc(OCCCC(=O)Nc2nc(-c3ccccn3)cs2)cc1,-18%,?,-3,-12%,40µM*,-13%
